These results are taken from PubChem BioAssay AID488857 (Sanford-Burnham Center for Chemical Genomics, 2010).

The inhibition is the change of the read-out against control, counted positive when it falls.

The whole screen tested about 1,400 compounds, of which about 560 (40%) were called active. So high a share suggests a set chosen from earlier hits. The list shows a part of the results. A number with no mark means an inactive call.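 The calls were made as follows: active = mean inhibition over duplicate tests at 10 µM above 50%; inactive = the rest.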

The nature of the test: ASC/caspase-1 reporter retest in S. cerevisiae at one dose, specificity check for NALP1 project (AID 488857). The conditions noted are these: S. cerevisiae ASC/Caspase-1, beta-galactosidase luminescence, 24 h; at 10 µM; stronger effect = higher value.
As for `CC1CCN(CCOc2ccc(Cl)c(Cl)c2)CC1`, the inhibition was 56.5% (active).
Take `COc1ccccc1OCC(=O)NCCSCc1ccc(Cl)cc1`: the inhibition is 64.2% (active).
For `Cc1ccccc1Nc1cc(C)c2c(O)cccc2n1`, the inhibition is 77.8% (active).
Take `O=C(c1cc(-c2ccc(O)cc2)on1)N1CCc2ccccc2C1`: the inhibition was 58.4% (active).
For the molecule `CCn1nccc1C(=O)Nc1ccc(Cl)cn1`, the inhibition was 34.9%.
The same measure for `O=C(c1ccc(Br)s1)N1CCN(C/C=C/c2ccccc2)CC1`: 55.4% (active); for `COc1ccc(N2CCN(CC(=O)NC(=O)NCc3ccco3)CC2)cc1`: 33.3%.
Then `COC(=O)Nc1sc2nc(C)cc(C)c2c1-n1cccc1`, with 67.7% (active); and `COC(=O)c1cc(=O)n(-c2ccc(F)cc2)c(=Nc2ccc(F)cc2)s1`, with 39.8%; and `O=[N+]([O-])c1cc(C(F)(F)F)ccc1NCCc1c[nH]c2ccc(O)cc12`, with 70.5% (active).
Then `CCCn1nc(NC(=O)c2ccccn2)c2cc3cc(C)ccc3nc21`, with 16.4%; and `COCC(=O)OCC(=O)Nc1cc(C(C)(C)C)nn1-c1ccccc1`, with 21.4%; and `O=C(c1cccc(F)c1)N1CCN(c2cc(N3CCCCC3)c(F)cc2[N+](=O)[O-])CC1`, with 49.4%.
For `CCN(CC)S(=O)(=O)c1ccc2[nH]c(=O)cc(C(=O)Nc3ccc(C)c(S(=O)(=O)N(CC)CC)c3)c2c1`, the inhibition was 25.1%.
The same measure for `Cc1ccc(-n2c(Cl)c(Cl)nc(Cl)c2=O)cc1`: 100% (active); for `OC(CN1CCCCC1)Cn1c2ccc(Cl)cc2c2cc(Cl)ccc21` (configuration not stated): 49%; for `N#CCc1c(C#N)c(N)nc(N2CCN(Cc3ccc4c(c3)OCO4)CC2)c1C#N`: 37.5%.
Then `COc1ccc(Nc2cc(C)c3ccc(O)cc3n2)cc1`, with 98.1% (active); and `COc1ccc(-c2nc(N)n(S(=O)(=O)c3ccc(C)cc3)n2)cc1`, with 63.5% (active); and `Cc1ccc(S(=O)(=O)NCc2ccc(C(=O)NCCCN3CCC(Cc4ccccc4)CC3)cc2)cc1`, with 20.4%.
Take `COc1ccc(CNc2nc(C)c([N+](=O)[O-])c(C)c2C#N)cc1`: the inhibition was 45.5%.
The same measure for `Oc1ccccc1C1N=C(c2ccccc2)NC(c2ccccc2)=N1`: 28.9%; for `COc1cccc(/C=N/NC(=O)CNC(=O)C2COc3ccccc3O2)c1O` (configuration not stated): 42.9%; for `Fc1ccc(NC(=S)N2CCSC2c2cccs2)cc1` (configuration not stated): 25.8%.
As for `Cc1cc(Nc2ccccc2)nc2cc(O)ccc12`, the inhibition was 99.1% (active).
The same measure for `Cc1c(NC(=O)c2cc3c(s2)-c2ccccc2OC3)cccc1[N+](=O)[O-]`: 72% (active); for `COC(=O)C(CCSC)NC(=O)Cn1ncc2c(=O)oc3ccccc3c21` (configuration not stated): 42%.
In the case of `CCCCNC(=O)Nc1cc(C)on1`, the inhibition is 27.1%.
Then `CCOc1nc(N2CCOCC2)nc(N2CCOCC2)n1`, with 43.6%; and `CC(C)NC(=O)/C(C#N)=C/c1cccc(NC(=O)c2ccccc2Cl)c1`, with 63.5% (active); and `C/C(=N\NC(=O)c1csc(C)c1C)c1ccc(Cl)s1`, with 59.2% (active).
Then `O=C(CCc1nc2ccccc2s1)Nc1ccccc1`, with 80.2% (active).
Then `C=CCCCCc1nc2ccccc2c(=O)n1N`, with 36.1%.
For `CN(CC(=O)NC(=O)NCc1ccccc1)Cc1cccc(Cl)c1Cl`, the inhibition was 43.1%.
The same measure for `O=C(O)C1(c2ccccc2)CCN(S(=O)(=O)c2ccc(Br)cc2)CC1`: 29.4%.
Then `COc1ccc(-c2nc3cnccn3c2Nc2ccc(C)cc2)cc1`, with 37.3%.
The same measure for `O=C(Nc1ccc2oc(-c3ccccc3)nc2c1)c1ccco1`: 96.3% (active); for `CCc1cccc2c(C(=O)COC(=O)c3ccc([N+](=O)[O-])s3)c[nH]c12`: 95.7% (active).
Take `CC(/C=N/NC(=O)c1c(Br)cnn1C)=C\c1ccccc1`: the inhibition was 56.6% (active).
For `Cc1occc1C(=O)Nc1c(F)c(F)c(F)c(F)c1F`, the inhibition was 38.6%.
With `CSc1ccc(S(=O)(=O)NCc2ccc(C)cc2)cc1`, the inhibition is 56% (active).
Then `Cc1ccc(NC(=O)CN(C)C(=O)COc2cccc3cccnc23)cc1`, with 21.4%; and `CC(C)Cn1c(CN(Cc2ccccc2)Cc2ccccc2)nc2c1c(=O)n(C)c(=O)n2C`, with 35.6%; and `Cc1onc(-c2ccccc2Cl)c1C(=O)N1C=CC(C(F)(F)F)=NCC1`, with 77.5% (active).
The same measure for `Cc1cc2ccccc2n1CCNCc1c(C(=O)N2CCOCC2)nc2ccccn12`: 21.8%; for `COc1ccc2c(c1)C1=NN(/C(C)=C/C(C)=O)C(c3cccc(F)c3)C1CC2` (configuration not stated): 47.5%; for `CC(C)CC(=O)/C(=C\c1ccc(Cl)cc1Cl)n1cncn1`: 101% (active).
Then `CCOC(=O)c1sc(NC(=O)Nc2cccc(Cl)c2)cc1C`, with 19.4%; and `N#C/C(=C\c1ccc([N+](=O)[O-])o1)c1nc2ccccc2[nH]1`, with 20.7%; and `CCCn1c(-c2cccnc2Cl)nc2cc(Cl)c(Cl)cc21`, with 47.9%.
`COc1ccc(NC(=S)SC)cc1OC`: the inhibition is 60.2% (active).
In the case of `CSc1ccc(C(=O)C2CCCN(C(=O)c3ccc4c(c3)no[n+]4[O-])C2)cc1` (configuration not stated), the inhibition was 19.9%.
The same measure for `O=c1sc(Nc2ccccc2)nc2ccsc12`: 77.2% (active).
The same measure for `CCCCNC(=O)COC(=O)c1ccc(Cl)c(S(N)(=O)=O)c1`: 37.4%.
`Cc1cccc(N2C(=O)CC(Sc3ccccc3C(=O)O)C2=O)c1` (configuration not stated): the inhibition is 49.3%.
The same measure for `CCCNC(=O)c1nnsc1S(=O)c1ccc(Cl)cc1` (configuration not stated): 96.7% (active); for `NC(=O)/C=C\C(=O)Nc1cccc(C(F)(F)F)c1`: 72.8% (active).
Turning to `COCCNC(=O)CCc1ccc(S(=O)(=O)Nc2ccc(C)cc2)cc1`, the inhibition was 25.9%.
The same measure for `Cc1cccc(C(=O)NCc2ccc(S(N)(=O)=O)cc2)c1[N+](=O)[O-]`: 30.2%; for `Cn1cccc1/C=N/N1CCN(Cc2ccc(Cl)cc2)CC1`: 51.9% (active); for `Cc1cc(=O)n2ccccc2c1C#N`: 15.6%.
Consider `COC(=O)C1(C(C[N+](=O)[O-])c2ccc(C)cc2)C(=O)NCC1c1ccco1` (configuration not stated), for which the inhibition is 49%.
As to `S=C(NCCCc1ccccc1)Nc1ccc(Cl)cc1`, the inhibition was 95.5% (active).
The same measure for `CCOC(=O)c1cnc2ccccc2c1Nc1cc(C(=O)O)ccc1C`: 28.2%; for `COc1ccnc(N2CCN(c3ccccc3)CC2)c1C#N`: 56.4% (active).
The same measure for `Cc1[nH][nH]c(=O)c1C(c1ccc(-c2ccc(Cl)c(Cl)c2)o1)c1c(C)[nH][nH]c1=O`: 39.9%; for `C=CCn1c(CNC(=O)c2cccs2)nnc1SCC(=O)Nc1ccc(C(=O)O)cc1`: 28.1%.
As for `C#CCN(C)CCCOc1ccc(Cl)cc1Cl`, the inhibition is 54% (active).
As to `Clc1ccc(OCCN2CCCCC2)cc1Cl`, the inhibition was 57.7% (active).
As to `CN(C)CCCN(C(=O)c1ccc2c(c1)CCCC2)c1nc2ccc(Cl)cc2s1`, the inhibition is 63.9% (active).
Then `O=c1[nH][nH]c(-c2ccccc2O)c1C(C[N+](=O)[O-])c1ccc(Cl)cc1Cl` (configuration not stated), with 42.1%; and `Cc1ccc(NC2(C#N)C(=O)Nc3ccccc32)cc1` (configuration not stated), with 38.2%.
The same measure for `O=C1c2ccccc2C(=O)c2cc(NC(=O)C3CC3)ccc21`: 51.6% (active).
Then `O=C(OC1CCOC1=O)c1cc(-c2ccc(Br)cc2)nc2ccccc12` (configuration not stated), with 46.6%; and `O=C1C(Nc2ccccc2)=C/C(=N/S(=O)(=O)c2cccs2)c2ccccc21`, with 89.7% (active).
Turning to `O=C(CSc1nc(-c2ccccc2)cs1)Nc1cccc([N+](=O)[O-])c1`, the inhibition is 75.8% (active).
The same measure for `CCOC(=O)COc1ccccc1/C=C\[N+](=O)[O-]`: 101% (active); for `CCN(CC)c1ccc(/C=N/OC(C)C(=O)Nc2ccc(C)cc2)cc1` (configuration not stated): 53.4% (active).
In the case of `CCOC(=O)c1c(-c2cccs2)csc1NC(=O)C(C)(C)C`, the inhibition is 44.8%.
`CCOC(=O)c1[nH]c2ccc(Br)cc2c1NC(=O)CCN1CCC(C)CC1`: the inhibition was 40%.
The same measure for `CC(C)NC(=O)CCCOc1ccc(Cl)cc1Cl`: 48.5%; for `CC(C)c1ccc(N2C(=O)CC(Sc3ncn[nH]3)C2=O)cc1` (configuration not stated): 58.9% (active); for `CCCc1nc2ccc(NC(=O)c3ccco3)cc2c(=O)n1Cc1ccccc1Cl`: 40.2%.
Take `CC(=O)Nc1ccc(C(=O)CSc2nnc(Cc3ccccc3)o2)cc1`: the inhibition is 24.2%.
Consider `CN(C)CCCN(C(=O)c1sc2ccccc2c1Cl)c1nc2ccc(F)cc2s1`, for which the inhibition is 55.7% (active).
With `COC(=O)/C=C/C(=O)N1CCN(c2cccc(Cl)c2)CC1`, the inhibition is 62.8% (active).
Then `CCOC(=O)N1CCN(CC(O)COc2ccccc2C(C)(C)C)CC1` (configuration not stated), with 44.2%.
On to `C=CCSc1nsc(NC(=O)Nc2ccc(F)cc2)n1`, for which the inhibition was 98.9% (active).
The same measure for `CCN1/C(=C\c2ccc3ccccc3[n+]2CC)Sc2cc(C)ccc21`: 100% (active); for `CCOC(=O)/C=C/C(=O)Nc1cccc([N+](=O)[O-])c1`: 55.5% (active).
As for `CCOC(=O)c1c(C(F)(F)C(F)(F)C(F)(F)C(F)(F)F)n[nH]c1C`, the inhibition is 25.5%.
As to `Cc1ccccc1OCC(=O)Nc1cccc(N(C)S(C)(=O)=O)c1`, the inhibition was 34.6%.
With `COCCCN(CCCN)Cc1ccco1`, the inhibition was 74.1% (active).
Then `Nc1nc(-c2ccc(Oc3ccccc3)cc2)cs1`, with 99.7% (active); and `CC(C)Sc1nnc([C@H](Cc2ccccc2)NC(=O)OC(C)(C)C)o1`, with 41.7%; and `CCC(Cc1ccccc1)NC(=O)C1CCN(S(=O)(=O)c2c(C)noc2C)CC1` (configuration not stated), with 28.6%.
The same measure for `CC(C)(C)c1cc(C(=O)O)n[nH]1`: -9.25%; for `CCCCCCCCCCCCCCCCn1cc[n+](C)c1`: 89.7% (active); for `CC(C)C(C)NC(=O)COc1ccc(S(=O)(=O)N2CCOCC2)cc1[N+](=O)[O-]` (configuration not stated): 12.2%.
`CC12CCC(C(=O)O)(C/C1=N\O)C2(C)C` (configuration not stated): the inhibition is 21%.
On to `COc1ccccc1NC(=O)C1=C(C)NC(=O)NC1c1cccs1` (configuration not stated), for which the inhibition was 32.2%.
For `S=C(NC1CCCCC1)NN(c1ccccc1)c1ccccc1`, the inhibition is 53.4% (active).
